PubChem BioAssay (NCATS)
Records with an inconclusive call do not appear. The source made the active and inactive calls. The call rests on the fitted dose curve; in most records, active means well fitted curve in the direction sought with a large enough effect; inconclusive means small, poorly fitted or top-dose-only effect, or another doubt; inactive means no such curve, though single readings can be large or run the other way. Where a SMILES comes first, the peptide text is derived from it. [ ]: non-standard residue; d: D form. pGlu = O=C1CC[C@@H](C(=O)O)N1

The compounds below were run against Protein phosphatase 1D (Homo sapiens) (UniProt O15297) (assay: Rhodamine-PBP qHTS Assay for Modulators of WT P53-Induced Phosphatase 1 (WIP1) (AID 1347425)). Details: recombinant WIP1, Rhodamine-PBP phosphate fluorescence, real-time; series mostly up to 57.5 µM.
Sequence of Protein phosphatase 1D (Homo sapiens) (O15297 whole entry, looked up): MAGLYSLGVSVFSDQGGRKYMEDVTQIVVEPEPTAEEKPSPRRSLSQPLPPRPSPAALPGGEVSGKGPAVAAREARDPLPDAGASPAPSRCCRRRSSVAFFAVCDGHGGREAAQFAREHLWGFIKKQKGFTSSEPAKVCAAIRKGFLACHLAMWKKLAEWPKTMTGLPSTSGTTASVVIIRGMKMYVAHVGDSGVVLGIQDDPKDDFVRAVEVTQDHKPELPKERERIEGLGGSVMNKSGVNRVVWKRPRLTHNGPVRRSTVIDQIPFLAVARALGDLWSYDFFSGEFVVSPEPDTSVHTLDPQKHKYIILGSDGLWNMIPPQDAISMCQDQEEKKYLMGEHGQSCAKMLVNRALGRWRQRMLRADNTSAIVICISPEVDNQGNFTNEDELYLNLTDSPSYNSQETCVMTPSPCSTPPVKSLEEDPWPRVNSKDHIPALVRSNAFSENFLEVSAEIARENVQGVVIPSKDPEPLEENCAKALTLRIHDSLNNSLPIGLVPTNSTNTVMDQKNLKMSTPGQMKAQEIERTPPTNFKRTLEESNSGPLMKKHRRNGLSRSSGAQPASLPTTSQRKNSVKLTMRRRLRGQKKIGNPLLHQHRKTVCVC
Procedure, shortened: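 WIP1 (5 nM final) was preincubated with compound for 1 hour at room temperature. It then dephosphorylated 10 uM VEPPL-pS-QETFS peptide in Tris-HCl pH 7.5 with 30 mM MgCl2. Released Pi was detected by 10 uM Rh-PBP fluorescence (ex 525/em 598 nm) read at 1-min intervals for 11 min, as delta f1 - f0.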

SMILES	outcome
CC1(C)OC(=O)Nc2ccc(Br)cc21	inactive
COc1ccc(-n2nc(CCC(=O)N(C)O)cc2-c2ccc(Cl)cc2)cc1	inactive
CC(NN)c1ccccc1 (stereo unspecified)	inactive
CCc1cc2cc(OC)c(OC)cc2c(Cc2ccccc2)n1	inactive
CC(=O)O[C@H]1CC[C@@]2(C)C(=CC[C@@H]3[C@@H]2CC[C@]2(C)C(C(C)=O)=CC[C@@H]32)C1	inactive
COCCc1ccccn1	inactive
OCCCc1ccccc1	inactive
COc1ccc2cc(C=O)ccc2c1	inactive
CCCCCN(CCCOC)C(=O)C(CCC(=O)O)NC(=O)c1ccc(Cl)c(Cl)c1 (stereo unspecified)	inactive
COC(=O)CCCCC(CCSS/C(CCO)=C(\C)N(C=O)Cc1cnc(C)nc1N)SC(C)=O (stereo unspecified)	inactive
Oc1ccc(CCNCCCCCCNCCc2ccccc2)cc1O	inactive
CCN1CCN(C(=O)N[C@@H](C(=O)N[C@@H]2C(=O)N3[C@@H]2SC(C)(C)[C@H]3C(=O)O)c2ccccc2)C(=O)C1=O	inactive
COc1cc(/C=C/C(N)=O)cc(OC)c1OC	inactive
O=C(CS(=O)Cc1ccco1)NC/C=C\COc1cc(CN2CCCCC2)ccn1 (stereo unspecified)	inactive
NS(=O)(=O)c1ccc(N2CCCCS2(=O)=O)cc1	inactive
CN(C)CCN1CCN(c2cccc(Cl)c2)C1=O	inactive
CN1CCN(N)CC1	inactive
C1N2CN3CN1CN(C2)C3	inactive

SMILES	outcome
O=C(O)CCCC[P+](c1ccccc1)(c1ccccc1)c1ccccc1	inactive
Cc1ncc(CO)c(CO)c1O	inactive
CCOC(=O)O[C@]1(C(=O)OCCl)CC[C@H]2[C@@H]3CCC4=CC(=O)C=C[C@]4(C)[C@H]3[C@@H](O)C[C@@]21C	inactive
CCOC(=O)NNc1ccc(N(CC)CC(C)O)nn1 (stereo unspecified)	inactive
CCC1(c2cnc[nH]2)Cc2ccccc2C1	inactive
Cc1[nH]cnc1-c1ccc(Cl)cc1	inactive
O=[N+]([O-])c1ccc(O)c2ncccc12	inactive
CC(=O)/C=C/C=C1/C2CCC(C2)C1(C)C (stereo unspecified)	inactive
CN1CCC(=C2c3ccccc3CCc3cccnc32)CC1	inactive
CC(C)(C)NCC(O)COc1ccccc1OCC1CCCO1 (stereo unspecified)	inactive
CC(COc1ccccc1)NN (stereo unspecified)	inactive
CN1CCC(Nc2ncc3ncnc(Nc4ccc(F)c(Cl)c4)c3n2)CC1	inactive
CCOCCn1c(C2CCN(CCc3ccc(C(C)(C)C(=O)O)cc3)CC2)nc2ccccc21	inactive
O=C(Oc1ccccc1)c1ccccc1O	inactive
O=c1[nH]c(=O)n([C@H]2O[C@H](CO)[C@@H](O)[C@@H]2O)cc1/C=C\Br	inactive
CC(=O)OC/C=C(C)/C=C/C=C(C)/C=C/C1=C(C)CCCC1(C)C	inactive
CCNC(=O)[C@@H]1CCCN1C(=O)[C@H](CCCN=C(N)N)NC(=O)[C@H](CC(C)C)NC(=O)CNC(=O)[C@H](Cc1ccc(O)cc1)NC(=O)[C@H](CO)NC(=O)[C@H](Cc1c[nH]c2ccccc12)NC(=O)[C@H](Cc1cnc[nH]1)NC(=O)[C@@H]1CCC(=O)N1 ([pGlu]HWSYGLRP-NHEt)	inactive
O=C(O)CCCC[C@@H]1SC[C@@H]2NC(=O)N[C@@H]21	inactive
